Screens: PubChem BioAssay, ICCB-Longwood Screening Facility, Harvard Medical School
This is one part of a sample in which hits are shown more often than they occur.
Sa growth 42C: blocks Staphylococcus aureus growth. S. aureus RN4220 growth, OD600, 20 h, 42 °C; stronger effect = lower value. relative growth, % (test concentration not listed). 170,000 tested, 0.53% active. AID 720641;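 active = relative growth at most 50% at the other temperature and 20+ points below 30 °C, or under 10% at both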
S aureus helic: blocks Staphylococcus aureus DNA helicase. purified S. aureus helicase, fluorescence unwinding assay. inhibition, % (test concentration not listed). 120,000 tested, 0.05% active. AID 485395; in the data active = inhibition above about 25%, passing the limit was not always enough
Each line names hits and unclear results; the compound was inactive in the other large screens; ! = a repeat was not active.

c1ccc2c(c1)OC1c3ccccc3OC3c4ccccc4OC2N31 (centres undefined)	none
CN1/C(=C/C#N)Sc2ccccc21	none
Cc1nc2c(C(=O)NCc3ccccc3)c[nH]n2c(=O)c1Cc1ccccc1Cl	Sa growth 42C 0.7 (no result: S aureus helic)
Cc1nc(-c2ccccn2)nc(SCC(=O)c2ccccc2)c1Cl	none (no result: S aureus helic)
O=C1OC(CC(=O)N2CCN(Cc3ccc4c(c3)OCO4)CC2)c2ccccc21 (centres undefined)	none
CC1(C)CC(N=CC2=C(O)c3ccccc3C2=O)CC(C)(C)N1	none
Cc1ccc(-c2nnc(NC(=O)c3ccc4c(c3)OCCO4)o2)c(C)c1	none (no result: S aureus helic)
CCC(c1nnc(SCC(=O)NCCc2ccc(Cl)cc2Cl)o1)N(C)C (centres undefined)	S aureus helic 44
COCCNC(=O)Cn1nc(C)c(NC(=O)c2cc(-c3ccc(F)cc3)no2)c1C	none
CCc1ccc(OC(=O)/C=C/c2ccco2)cc1	none
Cc1ccccc1S(=O)(=O)Cc1ccc(C(=O)NCC2CCN(C(C)c3ccccc3)C2)o1 (centres undefined)	none (no result: S aureus helic)
CCCCc1oc2ccccc2c1C(=O)c1ccc(O)cc1	none
CS(=O)(=O)CCC(C(=O)Oc1cccc2cccnc12)N1C(=O)c2ccccc2C1=O (centres undefined)	Sa growth 42C 0.7
CCc1ccc(Nc2c3c(nc4ccccc24)CCC3)cc1	Sa growth 42C 6.7
COc1ccc(C2=Nn3c(nc4sc5c(c4c3=O)CCCC5)SC2)cc1	none (no result: S aureus helic)
O=S1(=O)CC2SC(=S)N(CC3CCCO3)C2C1 (centres undefined)	none
C=CCNC(=O)c1ccc(Br)s1	none (no result: Sa growth 42C)
CN1/C(=C/C=C/c2oc3ccccc3[n+]2C)Oc2ccccc21	Sa growth 42C -1.0
COc1ccc(-c2ccnc(SC)n2)cc1	none (no result: S aureus helic)
CCCn1cnc2cc(NCc3ccncc3)ccc21	none
O=C1c2ccccc2C(=O)c2c1oc1c3c(ccc21)OCN(CCCn1ccnc1)C3	Sa growth 42C 5.8
COC(=O)c1ccc2c(=O)[nH]c(COC(=O)c3ccc4c(c3)OCO4)nc2c1	none
CN(C)c1ccc(C(=C2C=CC(=[N+](C)C)C=C2)c2ccc(N(C)C)cc2)cc1	none (no result: S aureus helic)
Cc1nn(CO)c(C)c1Sc1ccc(Br)cc1	Sa growth 42C 18
N#C/C(=N\Nc1cccc(Cl)c1)C(=O)c1ccco1	Sa growth 42C 1.8
CN(C)c1ccc(C2=CC=CC(=C3C=CC(=[N+](C)C)C=C3)O2)cc1	Sa growth 42C 2.5, S aureus helic 74.0
CC1CN(C/C(=N/O)C23CC4CC(CC(C4)C2)C3)CC(C)O1 (centres undefined)	none
Oc1ccc(Br)cc1C1CC(c2ccccc2)=NC(c2ccco2)N1 (centres undefined)	Sa growth 42C 2.5
CC1(C)S[C@@H]2[C@H](NC(=O)C(C(=O)O)c3ccccc3)C(=O)N2[C@H]1C(=O)O (some centres undefined)	Sa growth 42C 0.0 (no result: S aureus helic)
OC1CCC(NCC(O)COCc2ccccc2Cl)CC1 (centres undefined)	none
CCOc1ccc(C(=O)C(C)Sc2nnnn2-c2ccc(OC)cc2)cc1 (centres undefined)	S aureus helic 29
CN(C)[C@@H]1C(=O)C(C(=O)NCN2CCCC2)=C(O)[C@@]2(O)C(=O)C3=C(O)c4c(O)cccc4[C@@](C)(O)[C@H]3C[C@@H]12	none (no result: S aureus helic)
Cc1ccc(CN(C)C(=O)Cc2csc(-c3ccccc3)n2)o1	none
CCN(CC)c1ccc2c(N3CCCCC3)cc(=O)oc2c1	Sa growth 42C 2.1
CN(C)CCOc1ccc(/C(=C(/CCCl)c2ccccc2)c2ccccc2)cc1	Sa growth 42C 7.1! (no result: S aureus helic)
CCc1nnsc1C(=O)Nc1nc2ccc(C)cc2s1	none
COc1ccccc1NC(=O)CSc1nc2c(oc3ccccc32)c(=O)n1Cc1ccc(F)cc1	none
Cc1cc(C)nc(NS(=O)(=O)c2ccc(NS(=O)(=O)CC34CCC(CC3=O)C4(C)C)cc2)n1 (centres undefined)	none
O=C(O)[C@H]1/C(=C/CO)O[C@@H]2CC(=O)N21	Sa growth 42C 15 (no result: S aureus helic)
O=C(OCc1c(Cl)cccc1Cl)c1ccc2ccccc2n1	none
Cc1ccc(-c2cc(C(=O)Oc3ccc(C#N)cc3)no2)cc1C	none (no result: S aureus helic)
O=S(=O)(Nc1ccc(Cl)cc1)c1ccc2oc(=S)[nH]c2c1	none
c1ccc(-c2nn(-c3ccccc3)c3c2cnc2ccccc23)cc1	none
COc1cc(Cl)c(C)cc1NCC(O)Cn1nnnc1-c1ccccc1 (centres undefined)	none
c1ccc(-c2nc3ccccn3c2NC2CCCC2)nc1	Sa growth 42C -0.1
C[N+](C)(CCOc1ccccc1)Cc1ccccc1 (tested in a mixture with another compound)	none
CCN1/C(=C/c2ccc3cc(C)ccc3[n+]2C)Sc2cc(OC)ccc21	Sa growth 42C -1.5
Cc1ccccc1-n1nnnc1SCC(=O)N1CCCc2ccccc21	none
c1ccc(-n2nnnc2SSc2nnnn2-c2ccccc2)cc1	none
